Laboratory results published in PubChem BioAssay AID1159580 (chemical genetic matrix, 2015).
Several values for one entry are separate records, joined by “and”; a condition that tells them apart may be missing. Equal values may be shown once. Hit rate of the full screen: of about 5,500 compounds, about 2,000 (36%) were called active. Not shown: some 18% with an inconclusive outcome. Cut-off read from the data, not from the text of the source: active = normalized growth mostly below about 0.91 (no sharp cut-off); inconclusive = no clear call, values can overlap the other calls; inactive = mostly above about 0.92. This is one part of the list.

Experiment: chemical genetic growth profiling, strain panel (AID 1159580);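 note: tested at 20 µM; growth read once vehicle control cultures reached saturation at 30 °C; 1 = growth at the plate median or of vehicle wells; lower values mean less growth of the strain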
Conditions: growth OD
[1] = S. cerevisiae deletion strains, locus YAL013W, strain DEP1, stronger effect = lower value
[2] = S. cerevisiae deletion strains, locus YBR229C, strain ROT2, stronger effect = lower value
[3] = S. cerevisiae deletion strains, locus YDL101C, strain DUN1, stronger effect = lower value
[4] = S. cerevisiae deletion strains, locus YDL134C, strain PPH21, stronger effect = lower value
[5] = S. cerevisiae deletion strains, locus YDR150W, strain NUM1, stronger effect = lower value
[6] = S. cerevisiae deletion strains, locus YEL061C, strain CIN8, stronger effect = lower value
[7] = S. cerevisiae deletion strains, locus YGR229C, strain SMI1, stronger effect = lower value
[8] = S. cerevisiae deletion strains, locus YHR030C, strain SLT2, stronger effect = lower value
[9] = S. cerevisiae deletion strains, locus YJR043C, strain POL32, stronger effect = lower value
[10] = S. cerevisiae deletion strains, locus YJR075W, strain HOC1, stronger effect = lower value
[11] = S. cerevisiae deletion strains, locus YLR039C, strain RIC1, stronger effect = lower value
[12] = S. cerevisiae deletion strains, locus YLR262C, strain YPT6, stronger effect = lower value
[13] = S. cerevisiae deletion strains, locus YNL153C, strain GIM3, stronger effect = lower value
[14] = S. cerevisiae deletion strains, locus YNL322C, strain KRE1, stronger effect = lower value
[15] = S. cerevisiae deletion strains, locus YPL055C, strain LGE1, stronger effect = lower value

Measured: normalized growth

O=C(O)c1cccnc1Nc1cccc(C(F)(F)F)c1
active: S. cerevisiae deletion strains, locus YDL185W, strain tfp1, stronger effect = lower value 0.896 | S. cerevisiae deletion strains, locus YIL125W, strain kgd1, stronger effect = lower value 0.919 | S. cerevisiae deletion strains, locus YKL068W, stronger effect = lower value 0.912 | S. cerevisiae deletion strains, locus YKL085W, strain MDH1 (second series), stronger effect = lower value 0.916 | S. cerevisiae deletion strains, locus YKL085W, strain MDH1, stronger effect = lower value 0.916 | S. cerevisiae deletion strains, locus YML124C, strain tub3, stronger effect = lower value 0.933 | S. cerevisiae deletion strains, locus YNL271C, strain bni1, stronger effect = lower value 0.916 | S. cerevisiae deletion strains, locus YPR141C, strain kar3, stronger effect = lower value 0.895
inactive: [1] 0.97 | S. cerevisiae deletion strains, locus YAL040C, strain CLN3, stronger effect = lower value 1.02 | S. cerevisiae deletion strains, locus YBR021W, strain FUR4, stronger effect = lower value 0.922 | [2] 0.964 | S. cerevisiae deletion strains, locus YCL029C, strain bik1, stronger effect = lower value 0.944 | S. cerevisiae deletion strains, locus YCL061C, strain MRC1 (second series), stronger effect = lower value 1 | S. cerevisiae deletion strains, locus YDL035C, strain GPR1, stronger effect = lower value 0.984 | S. cerevisiae deletion strains, locus YDL074C, strain BRE1, stronger effect = lower value 0.999 | [3] 0.981 | [4] 0.946 | S. cerevisiae deletion strains, locus YDL192W, strain arf1, stronger effect = lower value 0.942 | S. cerevisiae deletion strains, locus YDR101C, strain arx1, stronger effect = lower value 0.967 | [5] 0.975 | S. cerevisiae deletion strains, locus YDR162C, strain NBP2, stronger effect = lower value 0.968 | S. cerevisiae deletion strains, locus YDR318W, strain mcm21, stronger effect = lower value 0.953 | S. cerevisiae deletion strains, locus YDR363W, strain ESC2, stronger effect = lower value 1 | S. cerevisiae deletion strains, locus YDR388W, stronger effect = lower value 0.941 | S. cerevisiae deletion strains, locus YDR502C, strain sam2, stronger effect = lower value 0.963 | [6] 0.972 | S. cerevisiae deletion strains, locus YER002W, strain NOP16, stronger effect = lower value 0.973 | S. cerevisiae deletion strains, locus YER110C, stronger effect = lower value 0.954 | S. cerevisiae deletion strains, locus YER155C, strain BEM2, stronger effect = lower value 0.931 | S. cerevisiae deletion strains, locus YER167W, strain BCK2, stronger effect = lower value 0.957 | S. cerevisiae deletion strains, locus YGL078C, strain dbp3, stronger effect = lower value 0.943 | S. cerevisiae deletion strains, locus YGL086W, strain mad1, stronger effect = lower value 0.963 | S. cerevisiae deletion strains, locus YGL248W, strain PDE1, stronger effect = lower value 0.989 | S. cerevisiae deletion strains, locus YGR135W, strain pre9, stronger effect = lower value 0.95 | [7] 0.978 | S. cerevisiae deletion strains, locus YGR252W, strain gcn5, stronger effect = lower value 0.911 | [8] 0.949 | S. cerevisiae deletion strains, locus YHR079C, strain IRE1 (second series), stronger effect = lower value 0.942 | S. cerevisiae deletion strains, locus YHR094C, strain hxt1, stronger effect = lower value 0.941 | S. cerevisiae deletion strains, locus YHR129C, strain ARP1, stronger effect = lower value 0.953 | S. cerevisiae deletion strains, locus YHR200W, strain rpn10, stronger effect = lower value 0.945 | S. cerevisiae deletion strains, locus YIL066C, strain RNR3, stronger effect = lower value 0.973 | S. cerevisiae deletion strains, locus YIL073C, strain SPO22, stronger effect = lower value 0.954 | S. cerevisiae deletion strains, locus YIR030C, strain dcg1, stronger effect = lower value 0.939 | S. cerevisiae deletion strains, locus YJL095W, strain BCK1, stronger effect = lower value 0.996 | S. cerevisiae deletion strains, locus YJL134W, strain LCB3, stronger effect = lower value 0.953 | S. cerevisiae deletion strains, locus YJL168C, strain set2, stronger effect = lower value 0.941 | S. cerevisiae deletion strains, locus YJL187C, strain SWE1 (second series), stronger effect = lower value 1 | [9] 0.991 | [10] 0.981 and 1.02 | S. cerevisiae deletion strains, locus YKL009W, strain mrt4, stronger effect = lower value 0.944 | S. cerevisiae deletion strains, locus YKL190W, strain CNB1, stronger effect = lower value 0.979 | S. cerevisiae deletion strains, locus YKR001C, strain vps1, stronger effect = lower value 0.949 | [11] 0.966 | S. cerevisiae deletion strains, locus YLR058C, strain SHM2, stronger effect = lower value 0.969 | S. cerevisiae deletion strains, locus YLR102C, strain apc9, stronger effect = lower value 0.938 | [12] 0.975 | S. cerevisiae deletion strains, locus YLR268W, strain sec22, stronger effect = lower value 0.978 | S. cerevisiae deletion strains, locus YLR330W, strain CHS5, stronger effect = lower value 0.943 | S. cerevisiae deletion strains, locus YLR342W, strain FKS1 (second series), stronger effect = lower value 0.936 | S. cerevisiae deletion strains, locus YLR371W, strain rom2, stronger effect = lower value 0.951 | S. cerevisiae deletion strains, locus YLR418C, strain cdc73, stronger effect = lower value 0.909 | S. cerevisiae deletion strains, locus YML016C, strain PPZ1, stronger effect = lower value 0.967 | S. cerevisiae deletion strains, locus YML032C, strain rad52, stronger effect = lower value 0.966 | S. cerevisiae deletion strains, locus YMR078C, strain ctf18, stronger effect = lower value 0.945 | S. cerevisiae deletion strains, locus YMR223W, strain ubp8, stronger effect = lower value 0.958 | S. cerevisiae deletion strains, locus YMR263W, strain SAP30, stronger effect = lower value 0.973 | S. cerevisiae deletion strains, locus YMR307W, strain GAS1, stronger effect = lower value 0.881 | S. cerevisiae deletion strains, locus YNL067W, strain RPL9B, stronger effect = lower value 1.02 | [13] 0.991 | S. cerevisiae deletion strains, locus YNL175C, strain NOP13, stronger effect = lower value 0.981 | S. cerevisiae deletion strains, locus YNL197C, strain WHI3, stronger effect = lower value 1 | S. cerevisiae deletion strains, locus YNL224C, strain SQS1, stronger effect = lower value 0.969 | S. cerevisiae deletion strains, locus YNL233W, strain BNI4, stronger effect = lower value 0.988 | S. cerevisiae deletion strains, locus YNL250W, strain rad50, stronger effect = lower value 0.9 | S. cerevisiae deletion strains, locus YNL298W, strain CLA4, stronger effect = lower value 0.942 | S. cerevisiae deletion strains, locus YNL307C, strain MCK1, stronger effect = lower value 0.937 | [14] 0.969 and 1.02 | S. cerevisiae deletion strains, locus YNR052C, strain pop2, stronger effect = lower value 0.949 | S. cerevisiae deletion strains, locus YOL006C, strain TOP1, stronger effect = lower value 0.99 | S. cerevisiae deletion strains, locus YOL012C, strain htz1 1.13 | S. cerevisiae deletion strains, locus YOL147C, strain pex11, stronger effect = lower value 0.935 | S. cerevisiae deletion strains, locus YOR061W, strain CKA2, stronger effect = lower value 0.974 | S. cerevisiae deletion strains, locus YOR069W, strain VPS5, stronger effect = lower value 0.956 | S. cerevisiae deletion strains, locus YOR083W, strain WHI5 (second series), stronger effect = lower value 0.992 | S. cerevisiae deletion strains, locus YOR136W, strain idh2, stronger effect = lower value 0.98 | S. cerevisiae deletion strains, locus YOR144C, strain elg1, stronger effect = lower value 0.944 | S. cerevisiae deletion strains, locus YOR184W, strain ser1, stronger effect = lower value 0.968 | S. cerevisiae deletion strains, locus YOR316C, strain cot1, stronger effect = lower value 0.931 | [15] 1.04 and 1.01 | S. cerevisiae deletion strains, locus YPR119W, strain clb2, stronger effect = lower value 0.934 | S. cerevisiae deletion strains, locus YPR163C, strain tif3, stronger effect = lower value 0.95 | S. cerevisiae deletion strains, locus YPR167C, strain met16, stronger effect = lower value 0.938 | S. cerevisiae deletion strains, strain wtn01, stronger effect = lower value 0.957 | S. cerevisiae strains, strain wild type, stronger effect = lower value 0.981

O=C(/C=N\Nc1ccccc1)Nc1ccccc1C(=O)O
inactive: [1] 0.975 | [2] 0.98 | [3] 0.99 | [4] 0.99 | [5] 0.883 | [6] 0.986 | [7] 1.02 | [8] 0.716 | S. cerevisiae deletion strains, locus YHR087W, strain rtc3, stronger effect = lower value 0.92 | S. cerevisiae deletion strains, locus YJL187C, strain SWE1, stronger effect = lower value 0.983 | [9] 0.989 | [10] 0.953 | S. cerevisiae deletion strains, locus YLR058C, strain SHM2 (second series), stronger effect = lower value 0.97 | S. cerevisiae deletion strains, locus YML094W, strain GIM5, stronger effect = lower value 0.922 | S. cerevisiae deletion strains, locus YMR219W, strain ESC1, stronger effect = lower value 0.976 | [13] 0.965 | S. cerevisiae deletion strains, locus YNL298W, strain CLA4 (second series), stronger effect = lower value 0.93 | [14] 0.982 | S. cerevisiae deletion strains, locus YNR030W, strain Alg12, stronger effect = lower value 0.958 | [15] 0.86 | S. cerevisiae deletion strains, locus YPR135W, strain CTF4, stronger effect = lower value 0.812
active: S. cerevisiae deletion strains, locus YGR078C, strain PAC10, stronger effect = lower value 0.92 | [11] 0.297 | S. cerevisiae deletion strains, locus YLR085C, strain ARP6, stronger effect = lower value 0.666 | [12] 0.242 | S. cerevisiae deletion strains, locus YPL241C, strain CIN2, stronger effect = lower value 0.792
